# Experimental data: PubChem BioAssay (NCATS)
# Results filed as inconclusive are left out. Unmarked numbers belong to inactive results. The source made the active and inactive calls. Calls come from the whole dose curve; as a rule, active = well fitted curve in the direction sought with a large enough effect; inconclusive = small, poorly fitted or top-dose-only effect, or another doubt; inactive = no such curve, though single readings can be large; an effect the other way counts as inactive or inconclusive.
# Tests used:
# [1] = Quantitative High-Throughput drug screen in 47 multiple myeloma cell lines against the NCATS MIPE library collection: KMS21BM_JCRB cell viability assay (AID 1918974); conditions: ATP luminescence, 48 h; viability: at 45.8 µM unless noted
# Method in brief: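 Approved and investigational drugs from MIPE 4.0 were added by pin tool to 500 cells per well. After 48 hours at 37C, ATP-based CellTiter-Glo luminescence indicated remaining viability.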
# [2] = Quantitative High-Throughput drug screen in 47 multiple myeloma cell lines against the NCATS MIPE library collection: LP1_DSMZ cell viability assay (AID 1918982); note: nearly all actives have a fitted effect of over 35% in size
# Method in brief: (§1)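 Cells were exposed to library compounds for 48 hours, after which ATP was measured by CellTiter-Glo. Signal was taken as median relative luminescence units.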
# [3] = Quantitative High-Throughput drug screen in 47 multiple myeloma cell lines against the NCATS MIPE library collection: OPM1_PLB cell viability assay (AID 1918989); note: nearly all actives have a fitted effect of over 40% in size
# Method in brief: as §1
# [4] = Quantitative High-Throughput drug screen in 47 multiple myeloma cell lines against the NCATS MIPE library collection: SKMM1_PLB cell viability assay (AID 1919863); conditions: SKMM1 myeloma viability, CellTiter-Glo ATP, 48 h; viability: stronger effect = lower value; note: nearly all actives have a fitted effect of over 35% in size; for viability: series mostly up to about 46 µM
# Method in brief: as §1
# [5] = Quantitative High-Throughput drug screen in 47 multiple myeloma cell lines against the NCATS MIPE library collection: OCIMY1_PLB cell viability assay (AID 1918979); note: nearly all actives have a fitted effect of over 35% in size;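 for viability: series mostly up to about 46 µM; 100% = DMSO-only wells and 0% = cell-free media-only wells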
# Method in brief: as §1
# [6] = Quantitative High-Throughput drug screen in 47 multiple myeloma cell lines against the NCATS MIPE library collection: KMS34_JCRB cell viability assay (AID 1918985); note: nearly all actives have a fitted effect of over 40% in size
# Method in brief: as §1
# [7] = Quantitative High-Throughput drug screen in 47 multiple myeloma cell lines against the NCATS MIPE library collection: OCIMY5_PLB cell viability assay (AID 1918988); note: nearly all actives have a fitted effect of over 65% in size
# Method in brief: as §1
# [8] = Quantitative High-Throughput drug screen in 47 multiple myeloma cell lines against the NCATS MIPE library collection: XG6_PLB cell viability assay (AID 1919865); note: nearly all actives have a fitted effect of over 40% in size
# Method in brief: as §1
# [9] = Quantitative High-Throughput drug screen in 47 multiple myeloma cell lines against the NCATS MIPE library collection: XG1_PLB cell viability assay (AID 1919866); note: nearly all actives have a fitted effect of over 35% in size
# Method in brief: as §1
# [10] = Quantitative High-Throughput drug screen in 47 multiple myeloma cell lines against the NCATS MIPE library collection: KMS26_JCRB cell viability assay (AID 1918975); note: nearly all actives have a fitted effect of over 45% in size;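 for viability (% of DMSO): 100% = DMSO-treated wells and 0% = wells with media only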
# Method in brief: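 Viability readout: CellTiter-Glo luminescence following 5 min room-temperature incubation with reagent. Prior exposure: 48 h, 37C, humidified 5% CO2, 500 cells per well.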
# [11] = Quantitative High-Throughput drug screen in 47 multiple myeloma cell lines against the NCATS MIPE library collection: MMM1_PLB cell viability assay (AID 1918976); note: nearly all actives have a fitted effect of over 35% in size
# Method in brief: as §1
# [12] = Quantitative High-Throughput drug screen in 47 multiple myeloma cell lines against the NCATS MIPE library collection: MOLP8_DSMZ cell viability assay (AID 1918977); note: nearly all actives have a fitted effect of over 45% in size
# Method in brief: as §1
# [13] = Quantitative High-Throughput drug screen in 47 multiple myeloma cell lines against the NCATS MIPE library collection: MM1S_ATCC cell viability assay (AID 1918980); note: nearly all actives have a fitted effect of over 45% in size
# Method in brief: as §1
# [14] = Quantitative High-Throughput drug screen in 47 multiple myeloma cell lines against the NCATS MIPE library collection: MM1R_ATCC cell viability assay (AID 1918981); note: nearly all actives have a fitted effect of over 35% in size
# Method in brief: as §1
# [15] = Quantitative High-Throughput drug screen in 47 multiple myeloma cell lines against the NCATS MIPE library collection: KMS28PE_JCRB cell viability assay (AID 1918983); note: nearly all actives have a fitted effect of over 35% in size
# Method in brief: as §1
# [16] = Quantitative High-Throughput drug screen in 47 multiple myeloma cell lines against the NCATS MIPE library collection: OCIMY7_PLB cell viability assay (AID 1918987); conditions: OCI-MY7 myeloma viability, CellTiter-Glo ATP, 48 h; viability (% of DMSO): at 45.8 µM; note: nearly all actives have a fitted effect of over 65% in size
# Method in brief: as §1
# [17] = Quantitative High-Throughput drug screen in 47 multiple myeloma cell lines against the NCATS MIPE library collection: U266_ATCC cell viability assay (AID 1919864); note: nearly all actives have a fitted effect of over 35% in size
# Method in brief: as §1
# [18] = Quantitative High-Throughput drug screen in 47 multiple myeloma cell lines against the NCATS MIPE library collection: NCIH929_DSMZ cell viability assay (AID 1918978); note: nearly all actives have a fitted effect of over 35% in size
# Method in brief: as §1
# [19] = Quantitative High-Throughput drug screen in 47 multiple myeloma cell lines against the NCATS MIPE library collection: L363_DSMZ cell viability assay (AID 1918984); note: nearly all actives have a fitted effect of over 40% in size
# Method in brief: as §1
# [20] = Quantitative High-Throughput drug screen in 47 multiple myeloma cell lines against the NCATS MIPE library collection: VP6_DJ cell viability assay (AID 1919867); note: nearly all actives have a fitted effect of over 40% in size;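 for viability (% of DMSO): 100% = DMSO-only wells and 0% = wells with media alone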
# Method in brief: as §1
# Potency is the fitted concentration of half-maximal effect.
smiles,measurement,setting,value
CO[C@H]1C[C@@H]2CC[C@@H](C)[C@@](O)(O2)C(=O)C(=O)N2CCCC[C@@H]2C(=O)O[C@H]([C@H](C)C[C@@H]2CC[C@H](OCCO)[C@H](OC)C2)CC(=O)[C@H](C)C=C(C)[C@@H](O)[C@@H](OC)C(=O)[C@H](C)C[C@H](C)C=CC=CC=C1C,Potency,[1],7.43 µM (active)
same,Potency,[2],inactive
same,Potency,[3],1.05 µM (active)
same,viability,[4],66.8%
CC1(C)CCC[C@@]2(C)[C@@H]1CC[C@@]1(C)OC(=O)C[C@H]21,Potency,[1],inactive
same,Potency,[5],inactive
same,Potency,[2],inactive
same,Potency,[6],inactive
same,Potency,[7],23.5 µM (active)
same,Potency,[3],inactive
same,Potency,[4],8.33 µM (active)
same,Potency,[8],inactive
same,Potency,[9],inactive
c1ccc2c(Cc3c[nH]c4ccccc34)c[nH]c2c1,Potency,[10],4.69 µM (active)
same,Potency,[11],16.6 µM (active)
same,Potency,[12],18.7 µM (active)
same,Potency,[13],1.32 µM (active)
same,Potency,[14],2.35 µM (active)
same,Potency,[15],26.4 µM (active)
same,Potency,[16],1.05 µM (active)
same,Potency,[7],0.743 µM (active)
same,Potency,[3],7.43 µM (active)
same,Potency,[4],18.7 µM (active)
same,Potency,[17],2.96 µM (active)
same,Potency,[8],0.662 µM (active)
same,Potency,[9],1.18 µM (active)
O=C1c2ccccc2-[n+]2ccc3c([nH]c4ccccc43)c21,Potency,[10],2.35 µM (active)
same,Potency,[11],1.32 µM (active)
same,Potency,[12],1.48 µM (active)
same,Potency,[18],3.32 µM (active)
same,Potency,[5],3.72 µM (active)
same,Potency,[13],2.64 µM (active)
same,Potency,[14],2.09 µM (active)
same,Potency,[2],2.35 µM (active)
same,Potency,[19],3.72 µM (active)
same,Potency,[6],0.833 µM (active)
same,Potency,[16],0.264 µM (active)
same,Potency,[7],1.05 µM (active)
same,Potency,[3],0.935 µM (active)
same,Potency,[4],2.96 µM (active)
same,Potency,[17],2.35 µM (active)
same,Potency,[8],1.48 µM (active)
same,Potency,[9],1.05 µM (active)
same,Potency,[20],1.48 µM (active)
C=C1C(=O)[C@@]23C(CC[C@@H]1[C@H]2O)[C@@]12CO[C@]3(O)[C@@H](O)[C@@H]1C(C)(C)CC[C@@H]2O (stereo partly specified),Potency,[10],2.64 µM (active)
same,Potency,[11],13.2 µM (active)
same,Potency,[12],2.35 µM (active)
same,Potency,[5],7.43 µM (active)
same,Potency,[13],1.87 µM (active)
same,Potency,[14],1.48 µM (active)
same,Potency,[2],4.18 µM (active)
same,Potency,[6],1.05 µM (active)
same,Potency,[16],0.296 µM (active)
same,Potency,[7],1.87 µM (active)
same,Potency,[3],3.72 µM (active)
same,Potency,[4],13.2 µM (active)
same,Potency,[17],8.33 µM (active)
same,Potency,[8],1.48 µM (active)
same,Potency,[9],2.96 µM (active)
Nc1ncnc2c1nc(Cl)n2[C@@H]1O[C@H](CO)[C@@H](O)[C@@H]1O,Potency,[10],20.9 µM (active)
same,Potency,[11],18.7 µM (active)
same,Potency,[12],7.43 µM (active)
same,Potency,[13],4.18 µM (active)
same,Potency,[14],0.935 µM (active)
same,Potency,[2],20.9 µM (active)
same,Potency,[15],18.7 µM (active)
same,Potency,[19],20.9 µM (active)
same,Potency,[6],11.8 µM (active)
same,Potency,[7],0.418 µM (active)
same,Potency,[4],14.8 µM (active)
same,Potency,[17],14.8 µM (active)
same,Potency,[8],1.18 µM (active)
same,Potency,[9],16.6 µM (active)
Clc1ccc(-c2nc3sccn3c2C=NOCc2ccc(Cl)c(Cl)c2)cc1,Potency,[10],inactive
same,Potency,[11],0.372 µM (active)
same,Potency,[12],inactive
same,Potency,[5],inactive
same,Potency,[13],inactive
same,Potency,[14],inactive
same,Potency,[2],inactive
same,Potency,[6],inactive
same,Potency,[3],inactive
same,viability,[4],102%
same,Potency,[20],inactive
O=C1c2c(O)cc(O)cc2O[C@H](c2cc(O)c(O)c(O)c2)[C@H]1O,Potency,[10],20.9 µM (active)
same,Potency,[11],10.5 µM (active)
same,Potency,[12],18.7 µM (active)
same,Potency,[18],inactive
same,Potency,[13],20.9 µM (active)
same,Potency,[14],23.5 µM (active)
same,Potency,[2],20.9 µM (active)
same,Potency,[15],20.9 µM (active)
same,Potency,[6],11.8 µM (active)
same,Potency,[7],13.2 µM (active)
same,Potency,[3],inactive
same,Potency,[4],20.9 µM (active)
same,Potency,[17],11.8 µM (active)
same,Potency,[20],inactive
O=C1NC(=O)C(=Cc2ccc3nccnc3c2)S1,Potency,[10],12.9 µM (active)
same,Potency,[11],8.12 µM (active)
same,Potency,[18],3.63 µM (active)
same,Potency,[13],6.45 µM (active)
same,Potency,[14],8.12 µM (active)
same,Potency,[15],10.2 µM (active)
same,Potency,[19],0.115 µM (active)
same,Potency,[3],6.45 µM (active)
same,Potency,[4],6.45 µM (active)
same,Potency,[9],6.45 µM (active)
same,Potency,[20],4.57 µM (active)
CC(=O)N(C)C1(c2ccccc2)CCN(CCC[C@]2(c3ccc(Cl)c(Cl)c3)CCCN(C(=O)c3ccccc3)C2)CC1,Potency,[10],20.9 µM (active)
same,Potency,[11],20.9 µM (active)
same,Potency,[12],23.5 µM (active)
same,Potency,[18],11.8 µM (active)
same,Potency,[5],26.4 µM (active)
same,Potency,[13],20.9 µM (active)
same,Potency,[14],23.5 µM (active)
same,Potency,[2],26.4 µM (active)
same,Potency,[15],20.9 µM (active)
same,Potency,[19],5.9 µM (active)
same,Potency,[7],18.7 µM (active)
same,Potency,[3],18.7 µM (active)
same,Potency,[17],23.5 µM (active)
same,Potency,[8],8.33 µM (active)
same,Potency,[9],14.8 µM (active)
same,Potency,[20],13.2 µM (active)
CC(=O)Nc1ccc([C@H](C)C(=O)Nc2ncc(C(C)C)s2)cc1,Potency,[10],1.32 µM (active)
same,Potency,[11],6.62 µM (active)
same,Potency,[12],3.32 µM (active)
same,Potency,[18],0.264 µM (active)
same,Potency,[5],5.9 µM (active)
same,Potency,[13],0.418 µM (active)
same,Potency,[14],0.743 µM (active)
same,Potency,[2],2.35 µM (active)
same,Potency,[6],3.72 µM (active)
same,Potency,[7],0.743 µM (active)
same,Potency,[3],5.26 µM (active)
same,Potency,[4],8.33 µM (active)
same,Potency,[17],4.69 µM (active)
same,Potency,[8],0.0935 µM (active)
same,Potency,[9],0.418 µM (active)
same,Potency,[20],1.66 µM (active)
